Measured values published in ChEMBL document CHEMBL3988442, “University of Dundee, Small-Polar-MMV Screening Library” (2021).
Screen size: about 69,000 compounds; about 950 (1.4%) showed an effect of 50% or more. Many of the other results were omitted from the sample, so strong results are more common in it than they were.

Test system: Mycobacterium tuberculosis
Assay: Cornell M. t heat shock assay; note: in the data most compounds retested in dose-response had high values
Assay type: functional, organism-based
Parameters: dose or concentration left out as unconfirmed

Point of comparison: CC(C)N(C)CC(=O)Nc1nccn1Cc1ccccc1Cl, “Percent Effect” value 70.24%. Against it:
- N#Cc1cccc(CN2C[C@@H]3CN(c4ncccn4)C[C@@H]3C2)c1.O=C(O)C(F)(F)F — lower, 29.7%
- CO[C@H]1C[C@@H]2CN(C(=O)c3cc4cccc(F)c4[nH]3)C[C@@H]2C1 — lower, 17.75%
- CCNC(=O)CCc1c(C)nc2cc(O)nn2c1C — lower, 0.7588%
- COC(=O)CCc1c(C)nc2cc(O)nn2c1C — lower, -4.051%
- COc1ccc(NC(=O)CCc2c(C)nc3cc(O)nn3c2C)cn1 — lower, 61.44%
- CN(C)C(=O)c1cn[nH]c1C1CCCN1Cc1nccn1C.O=CO (centres undefined) — lower, -23.16%
- Cc1ccc(CN2CCC(O)(Cn3nc(-c4cccs4)oc3=O)CC2)o1.O=C(O)CC(O)(CC(=O)O)C(=O)O — lower, 5.66%
- CC1(C)CC(N2Cc3nc(N4CCCC4)ncc3C2=O)CC(C)(C)N1 — lower, 8.213%
- Cc1noc(C2CCN(C(=O)CCNc3ncccn3)CC2)n1 — lower, 13.08%
- Cc1noc(C2CCN(C(=O)CCc3ccccn3)CC2)n1 — lower, 13.4%
- Cc1noc(C2CCN(C(=O)CCc3nccs3)CC2)n1 — lower, 51.73%
- O=C(O)C(F)(F)F.O=C(O)C(F)(F)F.c1cnn(CCCO[C@@H]2CC[C@H]3[C@H]2OCCN3CC2CC2)c1 — lower, -27.44%
- CCn1ncc2c1CN(CCc1cccc(Cl)c1)CC2COC.O=C(O)C(F)(F)F.O=C(O)C(F)(F)F (centres undefined) — lower, -10.95%
- O=C(NC1(c2nccs2)CCCC1)c1cc(C2CC2)on1 — lower, 7.107%
- CCCc1nc(CNC2(c3nccs3)CCCC2)cs1 — higher, 94.85%
- c1csc(C2(NCc3csc(C4CC4)n3)CCCC2)n1 — lower, 66.7%
- O=C(CCNC1(c2nccs2)CCCC1)N1CCOCC1 — lower, -14.8%
- CCCc1nc(CNC(=O)Cc2csc(C)n2)cs1 — lower, 8.263%
- Cc1csc(C2(NCc3csc(C4CC4)n3)CCCC2)n1 — lower, 41.22%
- Cc1cccc(CN2CCc3nnc(Cn4cccc4)n3CC2)n1.O=C(O)C(F)(F)F — lower, -14.44%
- O=C(O)C(F)(F)F.O=C(O)C(F)(F)F.c1cc(-c2ccc3nc(C4CCN(CC5CC5)CC4)nn3c2)ccn1 — lower, -27.27%
- Cc1cccc(CN2CC[C@@H]3[C@@H]2CCN3C(=O)c2cc(C)on2)n1.O=C(O)C(F)(F)F — lower, -16.64%
- CCN(CC)CC1CN(Cc2cccc(C#N)c2)Cc2nccn2C1.O=C(O)C(F)(F)F.O=C(O)C(F)(F)F (centres undefined) — lower, -22.76%
- Cc1nnc2n1CCN(Cc1csc(-c3ccsc3)n1)C2 — lower, -0.9289%
- c1cnc(-c2nc(CN3CCn4c(nnc4C4CC4)C3)cs2)nc1 — lower, 18.84%
- c1sc(C2CCCCC2)nc1CN1CCn2c(nnc2C2CC2)C1 — lower, 7.076%
- c1ccc(-c2nc(CN3CCn4c(nnc4C4CC4)C3)cs2)cc1 — lower, 10.73%
- CCc1nnc2n1CCN(Cc1csc(-c3ccc(C)o3)n1)C2 — lower, 49.84%
- Cc1ccc(-c2nc(CN3CCn4c(nnc4C4CC4)C3)cs2)o1 — higher, 171.6%
- c1cc(-c2nc(CN3CCn4c(nnc4C4CC4)C3)cs2)cs1 — higher, 159.7%
- Cc1ccc(-c2nc(CN3CCn4c(C)nnc4C3)cs2)o1 — lower, -2.255%
- c1sc(C2CCCC2)nc1CN1CCn2c(nnc2C2CC2)C1 — lower, 55.31%
- Cc1ccc(C)c(-n2cc(CN3CC[C@@H](O)C3)c(-c3ccccc3)n2)c1 — higher, 85.17%
- Cc1ccc(C)c(-n2cc(CN3CCOCC3)c(-c3ccccc3)n2)c1 — lower, 9.683%
- Cc1cccc(-c2noc(CN3CCOCC3C)n2)c1 (centres undefined) — lower, -19.27%
- Cn1cc(CN2CCCC(O)C2)c(-c2ccccc2F)n1 (centres undefined) — lower, 14.46%
- Cc1ccc(S(=O)(=O)c2ncccc2CN2CCOCC2)cc1 — lower, -21.96%
- Cc1ccc(-n2cc(CN3CCOCC3)c(-c3cccc(C)c3)n2)cc1 — higher, 101.4%
- CCC(=O)Nc1cccc(OCC(=O)N[C@@H]2C[C@H]3CC[C@@H]2C3)c1 — lower, -8.125%
- O=C(O)C(F)(F)F.O=C(O)C(F)(F)F.c1cc(CO[C@@H]2CN(Cc3ccoc3)[C@@H]3CCCO[C@@H]32)ccn1 — lower, 21.84%
- CN1CCOCC2(CCCN(C(=O)c3ccccc3F)C2)C1.O=C(O)C(F)(F)F (centres undefined) — lower, -25.25%
- CN(C)C(=O)N1CCC2(CC1)CN(Cc1ccccn1)C(=O)CO2.O=C(O)C(F)(F)F — lower, -0.5573%
- Cn1cc(CN2CCCC23CCN(C(=O)c2ccncc2)CC3)cn1.O=C(O)C(F)(F)F — lower, -22.55%
- Cc1ncccc1NC(=O)[C@H]1C[C@@H]2CCN(Cc3nccs3)C[C@@H]2O1.O=C(O)C(F)(F)F.O=C(O)C(F)(F)F — lower, -3.608%
- O=C(CC1CN(Cc2ccccc2)CCO1)NCCN1CCOCC1 (centres undefined) — lower, -41.8%
- Cl.O=C(O)CC1CN(Cc2ccccc2)CCO1 (centres undefined) — higher, 70.76%
- O=C(CC1CN(Cc2ccccc2)CCO1)NC1CCCC1 (centres undefined) — lower, -14.55%
- Cc1ccc(CN2CCn3cc(CN4CCN(C)CC4)nc3C2)cc1.O=C(O)C(F)(F)F.O=C(O)C(F)(F)F.O=C(O)C(F)(F)F — lower, -4.711%
- CNC(=O)NCC1CCC2(CCN(C(=O)c3cccnc3)CC2)CO1.O=C(O)C(F)(F)F (centres undefined) — lower, 9.868%
- O=C(O)CC(O)(CC(=O)O)C(=O)O.c1cncc(-c2nccc(CN3CCC(N4CCCCC4)CC3)n2)c1 — lower, -13.06%
- O=C(O)C(F)(F)F.O=C(O)C(F)(F)F.c1cncc(COCc2nnn3c2CN(Cc2ccsc2)CC3)c1 — lower, -26.71%
- Cc1cnc(C(=O)N2CCN(C(=O)C(C)C)[C@@H]3CS(=O)(=O)C[C@@H]32)cn1 — lower, 4.224%
- CC(C)C(=O)N1CCN(C(=O)c2cc(C(C)C)on2)[C@H]2CS(=O)(=O)C[C@H]21 — lower, -10.22%
- CC(C)C(=O)N1CCN(C(=O)c2cscn2)[C@H]2CS(=O)(=O)C[C@H]21 — higher, 73.31%
- Cc1ccc(OCC(=O)N2CCCC(n3nc(C)nc3C)C2)cc1 (centres undefined) — lower, -13.19%
- Cc1n[nH]cc1CNC(C(=O)N1CCCCC1)c1ccccc1 (centres undefined) — lower, -8.652%
- O=C(O)C(F)(F)F.c1csc(CN2CCc3nnc(COc4cncnc4)n3CC2)c1 — lower, -24.48%
- Cc1nc(CN2CCC3(CCCO3)CC2)c2ccccn12 — higher, 77.67%
- Cc1ccc(C2(O)CCN(Cc3nc(C)n4ccccc34)CC2)nc1 — lower, 43.96%
- Cc1nc(CN2C[C@@H](CN3CCOCC3)[C@@H](CO)C2)c2ccccn12 — lower, 1.211%
- Cl.Cl.NCC1CN(c2ncnc3[nH]cnc23)CCO1 (centres undefined) — lower, -17.53%
- CNC(=O)C1Cn2ccnc2C2(CCN(Cc3nccs3)CC2)O1.O=C(O)C(F)(F)F.O=C(O)C(F)(F)F (centres undefined) — lower, -22.49%
- Cc1nc(CN2C[C@@H]3COC[C@]3(COCC(=O)N(C)C)C2)cs1.O=C(O)C(F)(F)F — lower, -21.91%
- Cc1ccc2c(c1)C1(CCNCC1)CC2OCC1CC1 (centres undefined) — lower, 13.82%
- CCOC1CC2(CCN(C(=O)COC)CC2)c2cc(C)ccc21 (centres undefined) — lower, -4.26%
- COCCN1CCC2(CC1)CC(OCC1CC1)c1ccc(C)cc12 (centres undefined) — lower, 53.27%
- COCCN1CCC2(CC1)CN(C(=O)c1ccccc1)CCO2.O=C(O)C(F)(F)F — lower, -8.433%
- CN(C)C(=O)N1CCC2(CCCN(CCOc3ccccc3)C2)C1.O=C(O)C(F)(F)F (centres undefined) — lower, -6.162%
- O=C(O)C1(Oc2cccc(F)c2)CCN(C2CCOCC2)CC1 — lower, 1.505%
- O=C(O)C1(Oc2ccc3c(c2)OCO3)CCN(C2CCOCC2)CC1 — lower, -2.757%
- O=C(O)C1(Oc2ccc(Cl)cc2)CCN(C2CCOCC2)CC1 — lower, 51.75%
- Cc1cc(C2CCCN(CC(=O)N3CCc4ccccc43)C2)n[nH]1 (centres undefined) — lower, -11.71%
- O=C(CN1CCCC(c2ccn[nH]2)C1)Nc1nc2c(s1)CCCC2 (centres undefined) — higher, 102.5%
- O=C(CN1CCCC(c2ccn[nH]2)C1)N1CCCc2ccccc21 (centres undefined) — lower, -24.99%
- O=C(O)c1cccc(CN2CCCC(c3ccn[nH]3)C2)c1 (centres undefined) — lower, -8.776%
- O=C1CCCN1CCN1CCCC(c2ccn[nH]2)C1 (centres undefined) — lower, 4.433%
- CC(C)C1Nc2ccccc2C(=O)N1CC(=O)Nc1nc2c(s1)CCC2 (centres undefined) — lower, -0.3209%
- O=C(CN1CCCC(c2ccn[nH]2)C1)Nc1nc2c(s1)CCC2 (centres undefined) — higher, 104%
- Cc1cc(C2CCCN(CC(=O)N3CCCc4ccccc43)C2)n[nH]1 (centres undefined) — lower, -30.42%
- Cc1cc(C2CCCN(CC(=O)Nc3nc4c(s3)CCC4)C2)n[nH]1 (centres undefined) — higher, 104%
- CN1CCOCC2(CCCN(C(=O)Cc3ccncc3)C2)C1.O=C(O)C(F)(F)F (centres undefined) — lower, -28.6%
- COc1cccc(Cn2c(C3CCNCC3)cc3cccnc32)c1.Cl — lower, 0.437%
- CCC(CN1CCN(C)CC1)NC(=O)C1(c2cccc(F)c2)CC1.O=C(O)CC(O)(CC(=O)O)C(=O)O (centres undefined) — lower, 1.881%
- O=C(O)C(F)(F)F.O=C(O)C(F)(F)F.O=C(O)C(F)(F)F.c1cncc(CN2CCCn3nnc(CN4CCCC4)c3C2)c1 — lower, -36.4%
- CNC(=O)CN1CCCC12CCN(C(=O)c1ccc(F)cc1)CC2.O=C(O)C(F)(F)F — lower, -33.92%
- Cc1oncc1C(=O)N[C@@H]1CN(Cc2ccoc2)C[C@@H]2CCCO[C@@H]21.O=C(O)C(F)(F)F — lower, 44.61%
- CCOc1ccc(Br)cc1C1CCCCN1.Cl (centres undefined) — lower, 18.96%
- CS(=O)(=O)CCC(=O)Nc1cnn(-c2ccccc2Cl)c1 — lower, -2.43%
- CCOCC(=O)Nc1cccnc1-n1ccnc1C — lower, 3.015%
- Cn1ccc(C(=O)Nc2nccn2Cc2ccccc2Cl)cc1=O — lower, 54.71%
- CCOCC(=O)Nc1nccn1Cc1ccccc1Cl — higher, 94.36%
- Cn1ccc(C(=O)Nc2nnc(-c3ccccn3)[nH]2)cc1=O — lower, 24.76%
- CS(=O)(=O)CCn1ccc(NC(=O)Cc2ccccc2Cl)n1 — lower, -16.05%
- CC(C)N(C)CC(=O)Nc1ccc(-n2ccc(C(N)=O)n2)cc1 — lower, 4.536%
- CCOCC(=O)NCCCn1ccnc1-c1ccccc1 — lower, 0.7963%
- CS(=O)(=O)CCC(=O)Nc1nccn1Cc1ccccc1Cl — lower, 51.39%
- CC(C)N(C)CC(=O)NC1CCc2nccn2C1 (centres undefined) — lower, -3.465%
- Cc1nccn1Cc1cccc(CNC(=O)c2ccn(C)c(=O)c2)c1 — lower, -21.74%
